Measurements reported in ChEMBL document CHEMBL1157539, “Thousands of chemical starting points for antimalarial lead identification” (Nature, 2010).

Tests used:
Type in all cases: functional
Plasmodium falciparum [1] = experiment: GSK_TCMDC: Inhibition of Plasmodium falciparum 3D7 in whole red blood cells, using parasite LDH activity as an index of growth. Test compounds present at 2uM
Plasmodium falciparum [2] = experiment: GSK_TCMDC: Inhibition of Plasmodium falciparum Dd2 in whole red blood cells, using parasite LDH activity as an index of growth. Test compounds present at 2uM
HepG2 = experiment: GSK_TCMDC: Percent inhibition of human HepG2 cell line. Test compounds present at 10uM.

Structure (SMILES) | Inhibition (Plasmodium falciparum [1]) | Inhibition (Plasmodium falciparum [2]) | Inhibition (HepG2)
CCn1cc(-c2cc(C(=O)Nc3ccc(OC)cc3C)c3ccccc3n2)c(C)n1 | 97% | 100% | 0%
O=C(O)C(F)(F)F.O=C1OC2(CCN(Cc3cccc(-c4ncc[nH]4)c3)CC2)CN1CCNCc1ccccc1 | 94% | 0% | 0%
Cl.O=S(=O)(Nc1cc2c(cc1OCCCN1CCCCC1)CCNCC2)c1ccc(-c2ccc(Cl)cc2)cc1 | 100% | 19% | 77%
C[C@H](Cc1ccc(OCCCCCOc2ccc(C[C@@H](C)NC[C@H](O)c3cccc(Cl)c3)cc2)cc1)NC[C@H](O)c1cccc(Cl)c1.Cl | 99% | 100% | 99%
CN1CCN(c2ccnc3ccc(NC(=O)Nc4ccc(-c5ccccc5)cc4)cc23)CC1 | 99% | 41% | 0%
O=C(CNC1CCCCC1)Nc1cccc(C(=O)Nc2cccc(C(F)(F)F)c2)c1.O=C(O)C(=O)O | 93% | 80% | 17%
Cc1ccc(CCNCC(O)c2cccc(C(F)(F)F)c2)cc1.Cl (centres undefined) | 94% | 83% | 0%
CCCCNC(=O)[C@H](CC1CCCCC1)NC(=O)c1ccc(O)c(-c2cccc(C(F)(F)F)c2)c1 | 98% | 86% | 0%
Cc1cc(C)cc(OCC(O)CN(Cc2cc(Cl)cc(Cl)c2)C(=O)Nc2ccccc2Cl)c1 (centres undefined) | 93% | 37% | 0%
COc1ccc(NC(=O)CCNc2cc(C)nc(Nc3ccccc3)n2)cc1.O=C(O)C(F)(F)F | 92% | 15% | 0%
Cc1cccc(Cn2c(Cc3ccccc3)nnc2Sc2ccc([N+](=O)[O-])c(C#N)c2)c1 | 91% | 3% | 17%
O=C(CN1CCCCC1)Nc1ccc(Nc2nccc(NCC(O)c3ccccc3)n2)cc1 (centres undefined) | 100% | 95% | 62%
O=C(N[C@@H](CC1CCCCC1)C(=O)NCCN1CCCC1)c1ccc(O)c(-c2cccc(C(F)(F)F)c2)c1 | 99% | 55% | 0%
CN(C)c1cc(C(=O)N[C@@H](Cc2ccccc2)[C@H](O)CNC2CCCCC2)cc2[nH]ccc12.O=CO | 98% | 97% | 10%
Cc1ccc(C)c(Cn2ccc3nc(Cl)nc(Cl)c32)c1 | 95% | 68% | 0%
O=C(Nc1cc(C(F)(F)F)cc(C(F)(F)F)c1)c1cccc([N+](=O)[O-])c1 | 93% | 15% | 23%
O=S(=O)(c1ccccc1Cl)N1CCCCC(c2ccc(C(F)(F)F)cc2)=N1 | 86% | 72% | 22%
O=C(Nc1ccc([N+](=O)[O-])cc1)Nc1cc(C(F)(F)F)ccc1F | 89% | 46% | 8%
Cc1nnsc1C(=O)Nc1cccc(-c2ccc(-c3nc4ccccc4[nH]3)s2)c1 | 89% | 13% | 55%
C[C@@H](C(N)=O)N1CCCCC1c1ccc(OCc2cccc(F)c2)cc1 (some centres undefined) | 84% | 96% | 79%
N#Cc1cccc(COC(=O)C2=C(COc3ccccc3Cl)NC(=O)NC2c2c[nH]c3cnccc23)c1 (centres undefined) | 99% | 0% | 0%
Cc1cc(OCCCNC(=N)c2ccc3ccccc3c2)c(C(C)C)cc1Cl.Cc1ccc(S(=O)(=O)O)cc1 | 95% | 10% | 89%
CC(C)=C(C(=O)OCc1ccccc1)N1C(=O)[C@@H](NC(c2ccccc2)(c2ccccc2)c2ccccc2)[C@H]1[S+]([O-])CC(=O)OC(C)(C)C (some centres undefined) | 92% | 78% | 0%
O=C(NCc1ccccc1[S+]([O-])c1ccccc1CO)C(F)(F)F (centres undefined) | 98% | 2% | 50%
O=C(/C=C/c1ccc(Cl)c(Cl)c1)NC1CCC(CN2CCC(c3coc4ccccc34)CC2)CC1 (centres undefined) | 100% | 41% | 40%
O=c1cc(NCCCNC(CNCCc2ccccc2)c2cc(Br)cc(Br)c2)[nH]c2ccccc12 (centres undefined) | 93% | 53% | 0%
CN1CCN(c2ccc3nccc(CCN4CCC(NCc5ccc6c(n5)NC(=O)CO6)CC4)c3n2)CC1.Cl | 97% | 3% | 9%
CN(CCCN(C)c1cc(NC(=O)c2ccc(F)cc2)ccn1)Cc1cccc(O)c1.O=C(O)C(F)(F)F | 90% | 0% | 2%
